# According to article PMC4336329 (PLoS ONE, 2015):
# Screen size: about 310,000 compounds; about 14,000 (4.5%) showed an effect of 50% or more. Effects have a minus sign here. This is one part of a sample in which strong results are shown more often than they occur.
# Biological target: human ether-à-go-go-related gene (hERG) potassium channel (human, UniProt Q12809)
# Assay: primary screen, population patch clamp on CHO cells stably expressing hERG; higher = less effect of the substance
# 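Note: peak tail current of the secondary pulse compared with the same well before compound.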
# Sequence of human ether-à-go-go-related gene (hERG) potassium channel (Q12809 whole entry, looked up): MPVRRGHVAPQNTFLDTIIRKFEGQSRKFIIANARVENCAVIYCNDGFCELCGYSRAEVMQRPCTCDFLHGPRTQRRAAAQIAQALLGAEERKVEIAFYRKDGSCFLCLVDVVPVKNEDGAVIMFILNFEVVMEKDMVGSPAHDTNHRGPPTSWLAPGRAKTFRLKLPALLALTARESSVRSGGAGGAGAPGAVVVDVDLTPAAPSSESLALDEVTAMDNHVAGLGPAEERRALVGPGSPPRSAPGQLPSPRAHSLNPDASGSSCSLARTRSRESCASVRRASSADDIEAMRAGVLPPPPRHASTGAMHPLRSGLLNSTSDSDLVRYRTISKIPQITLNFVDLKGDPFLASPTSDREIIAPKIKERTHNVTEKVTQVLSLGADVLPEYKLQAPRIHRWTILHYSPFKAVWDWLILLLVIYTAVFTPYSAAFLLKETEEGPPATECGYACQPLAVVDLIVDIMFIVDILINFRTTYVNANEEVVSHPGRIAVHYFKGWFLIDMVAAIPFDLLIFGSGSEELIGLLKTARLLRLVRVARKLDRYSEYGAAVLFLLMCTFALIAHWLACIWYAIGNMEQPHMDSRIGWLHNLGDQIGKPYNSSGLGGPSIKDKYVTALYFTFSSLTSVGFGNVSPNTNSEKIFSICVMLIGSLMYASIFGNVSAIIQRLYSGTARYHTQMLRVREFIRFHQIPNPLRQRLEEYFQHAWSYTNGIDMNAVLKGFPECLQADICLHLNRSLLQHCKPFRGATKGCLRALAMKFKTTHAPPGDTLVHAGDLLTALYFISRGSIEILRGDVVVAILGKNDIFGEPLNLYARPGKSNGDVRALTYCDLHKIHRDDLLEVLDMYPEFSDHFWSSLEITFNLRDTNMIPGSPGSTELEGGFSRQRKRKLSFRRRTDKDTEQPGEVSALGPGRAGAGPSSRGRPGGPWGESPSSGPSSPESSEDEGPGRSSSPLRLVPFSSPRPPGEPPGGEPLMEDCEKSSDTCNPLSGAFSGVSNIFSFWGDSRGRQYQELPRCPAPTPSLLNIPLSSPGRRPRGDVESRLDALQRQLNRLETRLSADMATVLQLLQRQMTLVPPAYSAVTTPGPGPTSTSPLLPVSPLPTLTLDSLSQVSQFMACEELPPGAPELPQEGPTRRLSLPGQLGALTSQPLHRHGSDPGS
row,SMILES,"hERG current change (%, negative = inhibition) at 10uM [%]"
1,COc1ccc(NC(=O)COC(=O)c2cc([N+](=O)[O-])ccc2N2CCOCC2)cc1,-29.3
2,C/C(=N\NC(=O)c1ccc(CSc2nncn2C)cc1)c1ccc(C#N)cc1,-26
3,COc1ccc(OC)c(CNc2ncc(-c3cccc([N+](=O)[O-])c3)n2C)c1.O=C(O)C(=O)O,-54.8
4,Cc1ccc(S(=O)(=O)CCC(=O)NCc2ccc(Cl)cc2)cc1,-3.96
5,CCOC(=O)Nc1sc(C)c(C)c1C(N)=O,9.44
6,Cc1ccc(C(=O)NCc2ccccc2CN2CCCC2)cc1S(=O)(=O)N1CCOCC1,-61.4
7,COC(=O)c1ccc(C(=O)OC)c(NC(=O)CS(=O)(=O)Cc2ccccc2)c1,-53.2
8,COc1ccc(CNCCc2c(C)[nH]c3ccc(OC(F)(F)F)cc23)c(OC)c1.O=C(O)C(=O)O,-51
9,O=C(Nc1cc(C(F)(F)F)ccc1Cl)c1ccc(NC(=O)C(F)(F)F)cc1,0.159
10,Br.N=c1n(CC(=O)c2ccc([N+](=O)[O-])cc2)c2ccccc2n1Cc1ccccc1Cl,-23.6
11,COc1ccc2cc(C(=O)C3CCCN(C(=O)c4cc(=O)n(C)c(=O)n4C)C3)ccc2c1 (stereo not shown),-38.4
12,CC(C)C(=O)NNC(=O)CSc1ncnc2c1cnn2-c1ccccc1Cl,9.5
13,S=C(NCc1ccccc1)N1CCN(Cc2ccc3c(c2)OCO3)CC1,-16.7
14,Cc1cccc(Cl)c1NC(=O)N1CCN(c2ccnc3cc(Cl)ccc23)CC1,-16.8
15,COc1ccc(-c2csc(NCCc3nc4cc(Cl)c(N5CCCCC5)cc4n3CCOCCO)n2)cc1,-10.4
16,O=[N+]([O-])c1ccccc1NCc1ccccc1Cl,-4.13
17,O=c1c2[nH]c3ccc(F)cc3c2ncn1CC1CCCO1 (stereo not shown),-16
18,COc1cccc2sc(=NC(=O)CCS(=O)(=O)c3ccc(C)cc3)n(C)c12,8.32
19,Cc1cccc(N(CC(=O)NCCSCc2ccccc2)S(C)(=O)=O)c1C,-17.4
20,COc1ccc(CNC(=O)CN(C(=O)c2csnn2)c2ccc(F)cc2)cc1,-5.15

row,SMILES,"hERG current change (%, negative = inhibition) at 10uM [%]"
1,Cc1ccsc1C(=O)C1CCCN(Cc2cn(C)nc2-c2ccccc2)C1 (stereo not shown),-32.1
2,CC(C)C(=O)Nc1ccc(NC(=O)c2ccc([N+](=O)[O-])cc2Cl)cc1,5.02
3,Cc1ccc(S(=O)(=O)c2c(C)nn(C(C)(C)C)c2OC(=O)c2ccc(Br)o2)cc1,7.32
4,CCCn1c2ccccc2c2cnn(CC(=O)OC)c(=O)c21,-0.361
5,O=C(COc1ccccc1)Nc1ccc(Cl)cc1C(=O)c1ccccc1,6.83
6,S=C(c1c[nH]c2ccccc12)N1CCCC1,9.74
7,O=C(c1cc2ccccc2s1)N1CCN(c2ccccn2)CC1,-11.5
8,Cc1ccc(OCc2cc(C(=O)NC(C)Cc3cnccn3)no2)cc1C (stereo not shown),0.149
9,Cc1sc2ncn(CC(=O)NCCCC(=O)N3CCN(c4ncccn4)CC3)c(=O)c2c1C,7.64
10,CC(C)C1=C2OC(N)=C(C#N)C(C#N)=C2C(C)CC1 (stereo not shown),9.98
11,COCCN(Cc1cc2cc3c(cc2nc1Cl)OCO3)C(C)=O,3.81
12,CCn1c(-c2cc(-c3ccc(OC(C)C)cc3)nc3ccccc23)n[nH]c1=S,2.71
13,CC(C)(C)c1ccc(C(=O)C2CCCN(C3CCC3)C2)cc1 (stereo not shown),-18.4
14,O=C(CCC(=O)N1CCOc2ccc(Cl)cc21)NCCCN1CCN(c2ccccc2F)CC1,-66.5
15,CN(C)c1ccc(C2C3C(=O)NC(=O)C3ON2c2ccc(Cl)cc2)cc1 (stereo not shown),-64
16,Cc1oc(-c2ccccc2F)nc1CS(=O)CC(=O)NCc1ccccn1 (stereo not shown),-0.614
17,COc1ccccc1NS(=O)(=O)c1ccc2oc(SC)nc2c1,2.84
18,COc1ccc(CCN2CC(C(=O)NCc3ccccc3)CCC2=O)cc1 (stereo not shown),-8.79
19,CCCn1c(SCC(=O)Nc2nnc(C)s2)nnc1-c1ccoc1C,3.4
20,CC(C)CCN(C(=O)c1ccc(N2CCCC2=O)cc1)c1c(N)n(Cc2ccccc2)c(=O)[nH]c1=O,12.2

row,SMILES,"hERG current change (%, negative = inhibition) at 10uM [%]"
1,COc1ccc(S(=O)(=O)N2CCCCC2)cc1NC(=O)c1cc([N+](=O)[O-])ccc1N1CCOCC1,-30.4
2,Cc1ccc(C(=O)c2c3ccc(C(F)(F)F)cc3nn2CCC(N)=O)cc1,-5.81
3,O=C(CC(Cc1ccccc1)C(=O)O)Nc1ccc(F)cc1 (stereo not shown),10.4
4,CC(=O)NS(=O)(=O)c1ccc(N/C(N)=N/c2nc(C)cc(C)n2)cc1,13.3
5,CN1CCN(/N=C/c2ccc(-c3ccc([N+](=O)[O-])cc3Cl)o2)CC1,-46.2
6,Cc1ccc(C(=O)N/C(=C\c2ccc(Cl)cc2)C(=O)NCCCN2CCOCC2)cc1,-72.5
7,Clc1ccc(Nc2ccc(NCc3ccccc3)nn2)cc1,-37.8
8,CCC(=O)N1N=C(c2ccc(NS(C)(=O)=O)cc2)CC1c1ccc(N(C)C)cc1 (stereo not shown),-66.2
9,COc1ccc(CCn2c(=N)c(S(=O)(=O)c3ccc(C)cc3)cc3c(=O)n4ccccc4nc32)cc1,15.1
10,O=C1CCCN1CC(O)CS(=O)(=O)c1ccc(Cl)cc1 (stereo not shown),16.7
11,COc1cccc(/C=C2/Sc3ccc(C(=O)NCCCN4CCCC4)cc3NC2=O)c1,-59.8
12,C#CCN1CCN(c2cccc(C(F)(F)F)c2)CC1,8.78
13,N/C(=N\OC(=O)N1c2ccccc2Sc2ccccc21)c1ccc(Br)cc1,5.79
14,O=C(O)c1ccc(N2C(=O)c3cccc(Oc4ccc(Cl)cc4)c3C2=O)cc1,-80.7
15,Nc1c(Cl)c(Cl)nc(C(=O)OCC(=O)NC2CCCCC2)c1Cl,-58.2
16,O=C(O)c1ccn(CSc2cc(Cl)ccc2Cl)n1,5.46
17,N#Cc1c(-c2ccccc2)ccn(Cc2cccc(Cl)c2)c1=O,8.43
18,CC(C#N)(NC(=O)CN1CCN(S(=O)(=O)c2ccccc2C#N)CC1)C1CC1 (stereo not shown),2.51
